# Laboratory results taken from PubChem BioAssay (NCI).
# Compounds without any hit were thinned out: in the full panel of roughly 79,000, 15% have a hit. Values without a mark were called inactive. The source made the active and inactive calls. Rule as the data show it: active = growth inhibition above about 70%; inactive = the rest.
# Key:
# [1] = NCI Yeast Anticancer Drug Screen. Data for the rad52 strain (AID 147);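 also: 0% = growth of vehicle-treated control cultures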; settings: S. cerevisiae rad52 mutant growth inhibition, active compounds read high
# How it was run: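 Measured: yeast growth inhibition. System: strain with a defined DNA damage repair alteration. Reference: vehicle-treated control cultures.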
# [2] = NCI Yeast Anticancer Drug Screen. Data for the wt1 strain (AID 149);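 also: 0% = growth of vehicle-treated wt1 cultures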; settings: S. cerevisiae wt1 strain (SPY 50644) growth inhibition, active compounds read high
# How it was run: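 Each compound is tested on wt1 yeast and the loss of growth versus vehicle gives the inhibition value.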
# [3] = NCI Yeast Anticancer Drug Screen. Data for the mgt1 strain (AID 153); settings: S. cerevisiae mgt1 mutant growth inhibition, active compounds read high
# How it was run: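 After exposure of the mgt1 yeast mutant to compound, growth was measured and reported as inhibition compared with vehicle controls.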
# [4] = NCI Yeast Anticancer Drug Screen. Data for the rad50 strain (AID 155);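 also: 0% = growth of vehicle-only cultures of the same strain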; settings: S. cerevisiae rad50 strain growth inhibition, active compounds read high
# How it was run: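 Vehicle-treated cultures provide the reference for the growth inhibition reported for compound-exposed, repair-deficient yeast.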
# [5] = NCI Yeast Anticancer Drug Screen. Data for the mec2-1 strain (AID 157); settings: S. cerevisiae mec2-1 strain, active compounds read high
# How it was run: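 Test agents were screened against the mec2-1 yeast strain, with defined DNA repair or cell cycle alteration. Growth was scored as inhibition against vehicle-only controls.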
# [6] = NCI Yeast Anticancer Drug Screen. Data for the rad14 strain (AID 159);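 also: 0% = growth of vehicle-treated control cultures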; settings: S. cerevisiae rad14 strain growth inhibition, active compounds read high
# How it was run: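 Inhibition of growth is reported for a repair-deficient yeast mutant following compound treatment, calculated relative to cultures that received vehicle.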
# [7] = NCI Yeast Anticancer Drug Screen. Data for the sgs1 mgt1 strain (AID 161);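 also: 0% = growth of cultures given vehicle only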; settings: S. cerevisiae sgs1 mgt1 strain, active compounds read high
# How it was run: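 Genetically altered yeast, compound exposure, growth inhibition relative to vehicle.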
# [8] = NCI Yeast Anticancer Drug Screen. Data for the CLN2oe strain (AID 163);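 also: 0% = growth of vehicle-only control cultures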; settings: S. cerevisiae CLN2oe strain, active compounds read high
# How it was run: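 Here, growth inhibition in a cell-cycle-altered yeast strain after compound exposure was quantified against vehicle control growth.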
# [9] = NCI Yeast Anticancer Drug Screen. Data for the cln2 rad14 strain (AID 165);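 also: 0% = growth equal to vehicle treated cultures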; settings: S. cerevisiae cln2 rad14 strain, active compounds read high
# How it was run: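 Growth of compound-exposed yeast (cln2 rad14 genotype) measured and expressed as inhibition relative to vehicle.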
# [10] = NCI Yeast Anticancer Drug Screen. Data for the bub3 strain (AID 167); settings: S. cerevisiae bub3 mutant strain, active compounds read high
# How it was run: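 Mutant yeast screening strain plus compound; vehicle-treated cultures serve as the 0% inhibition reference.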
# [11] = NCI Yeast Anticancer Drug Screen. Data for the wt2 strain (AID 169); settings: S. cerevisiae wt2 strain growth inhibition, active compounds read high
# How it was run: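 Genetically defined yeast strains from a DNA-repair/cell-cycle panel were used. Compound-exposed yeast growth was measured, and the inhibition was calculated relative to vehicle treatment.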
# [12] = NCI Yeast Anticancer Drug Screen. Data for the mlh1 strain (AID 171);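 also: 0% = growth of vehicle-treated control cultures of the same strain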; settings: S. cerevisiae mlh1 strain growth inhibition, active compounds read high
# How it was run: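 Here the genetically defined yeast mutant is grown with each compound, and the extent to which its growth falls below that of vehicle-exposed cells is reported.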
# [13] = NCI Yeast Anticancer Drug Screen. Data for the sgs1 strain (AID 173);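 also: 0% = growth of vehicle-only control cultures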; settings: S. cerevisiae sgs1 mutant, active compounds read high
# How it was run: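 Relative growth inhibition, referenced to vehicle, was determined in a yeast strain with a defined alteration affecting DNA damage repair or cell cycle control after compound exposure.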
# [14] = NCI Yeast Anticancer Drug Screen. Data for the mlh1 rad18 strain (AID 175); settings: S. cerevisiae mlh1 rad18 strain growth inhibition, active compounds read high
# How it was run: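 In this whole-cell yeast screen, a strain with altered DNA damage repair is challenged with compound, and its growth is measured against matched vehicle-treated controls.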
# [15] = NCI Yeast Anticancer Drug Screen. Data for the rad18 strain (AID 177); settings: S. cerevisiae rad18 mutant growth inhibition, active compounds read high
# How it was run: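 Screen uses a yeast strain with a defined lesion in DNA damage repair; compound effect is read as loss of growth compared to untreated vehicle cultures.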
# [16] = at 5.0 µM (retest, dose inferred, filed as 0.5)
# [17] = at 50.0 µM (retest, dose inferred, filed as 5.0)
structure (smiles),measurement,setting,value
COC(=O)C1=C(C(=O)OC)CC(n2nnc(C(=O)OC)c2C(=O)OC)=CC1,growth inhibition,[1]; at 1.2 µM,-1%
same,growth inhibition,[1]; at 3.7 µM,1%
same,growth inhibition,[1]; at 11.0 µM,2%
same,growth inhibition,[1]; at 33.0 µM,0%
same,growth inhibition,[1]; at 100.0 µM,-2%
same,growth inhibition,[2]; at 1.2 µM,0%
same,growth inhibition,[2]; at 3.7 µM,0%
same,growth inhibition,[2]; at 11.0 µM,-1%
same,growth inhibition,[2]; at 33.0 µM,-1%
same,growth inhibition,[2]; at 100.0 µM,-2%
same,growth inhibition,[3]; at 1.2 µM,-1%
same,growth inhibition,[3]; at 3.7 µM,1%
same,growth inhibition,[3]; at 11.0 µM,-2%
same,growth inhibition,[3]; at 33.0 µM,-2%
same,growth inhibition,[3]; at 100.0 µM,-6%
same,growth inhibition,[4]; at 1.2 µM,-1%
same,growth inhibition,[4]; at 3.7 µM,-3%
same,growth inhibition,[4]; [16],-1%
same,growth inhibition,[4]; at 11.0 µM,-3%
same,growth inhibition,[4]; at 33.0 µM,-2%
same,growth inhibition,[4]; [17],0%
same,growth inhibition,[4]; at 50.0 µM,43.4%
same,growth inhibition,[4]; at 100.0 µM,-4%
same,growth inhibition,[5]; at 1.2 µM,-4%
same,growth inhibition,[5]; at 3.7 µM,-6%
same,growth inhibition,[5]; [16],-1%
same,growth inhibition,[5]; at 11.0 µM,-5%
same,growth inhibition,[5]; at 33.0 µM,-4%
same,growth inhibition,[5]; [17],-1%
same,growth inhibition,[5]; at 50.0 µM,1.2%
same,growth inhibition,[5]; at 100.0 µM,-9%
same,growth inhibition,[6]; at 1.2 µM,0%
same,growth inhibition,[6]; at 3.7 µM,3%
same,growth inhibition,[6]; at 11.0 µM,4%
same,growth inhibition,[6]; at 33.0 µM,3%
same,growth inhibition,[6]; at 100.0 µM,1%
same,growth inhibition,[7]; [16],6%
same,growth inhibition,[7]; [17],-6%
same,growth inhibition,[7]; at 50.0 µM,0.5%
same,growth inhibition,[8]; at 1.2 µM,-7%
same,growth inhibition,[8]; at 3.7 µM,-3%
same,growth inhibition,[8]; at 11.0 µM,-4%
same,growth inhibition,[8]; at 33.0 µM,-1%
same,growth inhibition,[8]; at 100.0 µM,-7%
same,growth inhibition,[9]; [16],-2%
same,growth inhibition,[9]; [17],-2%
same,growth inhibition,[9]; at 50.0 µM,-9.5%
same,growth inhibition,[10]; at 1.2 µM,-4%
same,growth inhibition,[10]; at 3.7 µM,-4%
same,growth inhibition,[10]; [16],-1%
same,growth inhibition,[10]; at 11.0 µM,-3%
same,growth inhibition,[10]; at 33.0 µM,-6%
same,growth inhibition,[10]; [17],1%
same,growth inhibition,[10]; at 50.0 µM,-4.1%
same,growth inhibition,[10]; at 100.0 µM,-2%
same,growth inhibition,[11]; at 1.2 µM,-1%
same,growth inhibition,[11]; at 3.7 µM,-2%
same,growth inhibition,[11]; at 11.0 µM,-1%
same,growth inhibition,[11]; at 33.0 µM,-2%
same,growth inhibition,[11]; at 100.0 µM,-3%
same,growth inhibition,[12]; at 1.2 µM,-1%
same,growth inhibition,[12]; at 3.7 µM,-2%
same,growth inhibition,[12]; at 11.0 µM,-2%
same,growth inhibition,[12]; at 33.0 µM,-1%
same,growth inhibition,[12]; at 100.0 µM,-3%
same,growth inhibition,[13]; at 1.2 µM,-1%
same,growth inhibition,[13]; at 3.7 µM,-1%
same,growth inhibition,[13]; at 11.0 µM,-2%
same,growth inhibition,[13]; at 33.0 µM,-2%
same,growth inhibition,[13]; at 100.0 µM,0%
same,growth inhibition,[14]; [16],-2%
same,growth inhibition,[14]; [17],44%
same,growth inhibition,[14]; at 50.0 µM,4.4%
same,growth inhibition,[15]; at 1.2 µM,0%
same,growth inhibition,[15]; at 3.7 µM,1%
same,growth inhibition,[15]; at 11.0 µM,0%
same,growth inhibition,[15]; at 33.0 µM,-1%
same,growth inhibition,[15]; at 100.0 µM,1%
CC1=CC(C)(C)SC(SSSC2=NC(C)=CC(C)(C)S2)=N1,growth inhibition,[1]; at 1.2 µM,-3%
same,growth inhibition,[1]; at 3.7 µM,-3%
same,growth inhibition,[1]; at 11.0 µM,0%
same,growth inhibition,[1]; at 33.0 µM,7%
same,growth inhibition,[1]; at 100.0 µM,78% (active)
same,growth inhibition,[2]; at 1.2 µM,-3%
same,growth inhibition,[2]; at 3.7 µM,-2%
same,growth inhibition,[2]; at 11.0 µM,0%
same,growth inhibition,[2]; at 33.0 µM,7%
same,growth inhibition,[2]; at 100.0 µM,39%
same,growth inhibition,[3]; at 1.2 µM,-8%
same,growth inhibition,[3]; at 3.7 µM,1%
same,growth inhibition,[3]; at 11.0 µM,3%
same,growth inhibition,[3]; at 33.0 µM,7%
same,growth inhibition,[3]; at 100.0 µM,89% (active)
same,growth inhibition,[4]; at 1.2 µM,-17%
same,growth inhibition,[4]; at 3.7 µM,-4%
same,growth inhibition,[4]; [16],-6%
same,growth inhibition,[4]; at 11.0 µM,-4%
same,growth inhibition,[4]; at 33.0 µM,1%
same,growth inhibition,[4]; [17],48%
same,growth inhibition,[4]; at 50.0 µM,15.6%
same,growth inhibition,[4]; at 100.0 µM,65%
same,growth inhibition,[5]; at 1.2 µM,-2%
same,growth inhibition,[5]; at 3.7 µM,-4%
same,growth inhibition,[5]; [16],0%
same,growth inhibition,[5]; at 11.0 µM,0%
same,growth inhibition,[5]; at 33.0 µM,8%
same,growth inhibition,[5]; [17],15%
same,growth inhibition,[5]; at 50.0 µM,10.7%
